# Cycloheximide cs: counter-screen for Shiga toxin inhibitors: cycloheximide protein synthesis inhibition | cell reporter, cycloheximide protein synthesis inhibition counterscreen | max response, % | 300,000 tested, 12% active; in the data active means max response mostly above about 13%, no sharp cut-off; inactive means mostly below about 14%; further: read at 38.3 µM for the half of the compounds with a filed dose; 0% is about no effect
# Pf growth 96h: inhibits malaria parasite growth, 96 h; 320,000 tested, 6.9% active; AID 504834; P. falciparum luciferase reporter growth, 96 h; Potency, µM (top dose mostly 28.7 µM), for inactives: top-dose activity change, negative = inhibition, actives largely listed as inhibitors; further: potency means the concentration at half of the fitted maximal effect; on the % scale 0 is the no-effect control and ±100 the full control effect
#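 Plates of compound plus infected erythrocytes (2% hematocrit, 0.05% parasitemia final) incubate 96 hours, 37 C, 5% CO2. Detection reagent added; reduced luminescence from the parasites' luciferase reporter flags inhibition.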
# HCV inhibitor: blocks hepatitis C virus | Huh7.5.1 HCVcc-Cre infection, luciferase reporter, 44 h | Potency, µM (titrated, usually from 41.8 µM), for inactives: at the highest dose activity change, negative = inhibition, most hits filed as inhibitors | 340,000 tested, 3.4% active | AID 651820; further: potency means the concentration at half of the fitted maximal effect; on the % scale 0 is the no-effect control and ±100 the full control effect
#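 Cells (1,000/well) were plated 4 h before compound, then infected with HCVcc-Cre virus (~0.5 moi). After 44 h further culture, infection was read as luciferase luminescence following a 15 min substrate incubation at room temperature.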
# Shiga inhibitor: inhibitors of Shiga toxin in Vero cells. Vero cells, Shiga toxin protein synthesis inhibition reporter. inhibition, % at 38.7 µM. 290,000 tested, 9.2% active. AID 2315; in the data active means inhibition mostly above about 28%, no sharp cut-off; inactive means mostly below about 43%; further: 0% is about no effect
# Pf growth 48h: P. falciparum growth inhibition at 48 hours (one generation) | P. falciparum luciferase growth in erythrocytes, 48 h | Potency, µM (titrated, usually from 28.7 µM), for inactives: at the top dose activity change, negative = inhibition, actives largely listed as inhibitors | 310,000 tested, 5.9% active | AID 504832; further: potency means the concentration at half of the fitted maximal effect; on the % scale 0 is the no-effect control and ±100 the full control effect
#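 A one-generation exposure of luciferase-tagged malaria parasites in RPMI 1640/Albumax erythrocyte culture, 37 C and 5% CO2. Inhibition is inferred from decreased luminescence after adding detection reagent.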
# AMA1-RON2 inh: disrupts binding of P. falciparum AMA1 to RON2; 360,000 tested, 0.2% active; AID 720542; AlphaScreen AMA1-biotinylated RON2 peptide binding; Potency, µM (series often up to 58.2 µM), for inactives: at the top dose activity change, negative = inhibition, hits mostly inhibitors;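 further: potency means the concentration at half of the fitted maximal effect; 0% = vehicle wells and -100% = peptide control; nearly all actives have a fitted effect of over 45% in size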
#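 AMA1 (3D7) with his tag at 25 nM final met compounds first, then biotinylated RON2 peptide at 25 nM; detection used donor plus acceptor beads, 10 µg/mL apiece, read by AlphaScreen after 30 min at room temperature.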
# Active calls of the source: *; i = inactive; ? = inconclusive; nt = no result shown; + = active, no number; [ ] = dose if it differs, or a comment. The list is not random: actives were taken first. Their share in the collection is about 21%. Unless noted, the call rests on the fitted dose curve; in most records, active means well fitted curve in the direction sought with a large enough effect; inconclusive means small, poorly fitted or top-dose-only effect, or another doubt; inactive means no such curve, though single readings can be large; an effect the other way counts as inactive or inconclusive.
SMILES,Cycloheximide cs,Pf growth 96h,HCV inhibitor,Shiga inhibitor,Pf growth 48h,AMA1-RON2 inh
CC1CCCN(CCCNC(=O)C2CC(=O)N(c3ccc(F)c(Cl)c3)C2)C1 (stereo not drawn),-5,8%,?,-7,15µM*,-4%
C/C(=N\OCC(=O)OC(C)C(=O)Nc1ccc(C)c(S(=O)(=O)N2CCOCC2)c1)c1ccc2c(c1)OCO2 (stereo not drawn),nt,nt,3%,nt,nt,-11%
COc1cc(/C=N/Nc2ccccc2[N+](=O)[O-])ccc1OC(=O)c1ccccc1F,31*,i,0%,45*,215%,-22%
O=S(=O)(NCCc1ccc2c(c1)OCCO2)c1cccs1,19*,39%,?,16,-3%,5%
COCOCCn1cc(CN2CCS(=O)(=O)N(Cc3ccc(-c4ccncc4)cc3)C(CC(C)C)C2=O)nn1 (stereo not drawn),nt,nt,nt,nt,nt,21%
CCOC(=O)C(C)Sc1nc2c(c(=O)[nH]c(=O)n2C)n1Cc1ccc(Cl)cc1 (stereo not drawn),-2,?,2.8µM*,-9,?,-11%
CCCCn1nnc(NC(=O)c2ccc([N+](=O)[O-])cc2Cl)n1,14,?,?,26,32%,6%
Cc1ccc(-c2nc(CNC(=O)c3ccco3)cs2)cc1,39,?,?,85*,33%,-16%
CCn1c(SCC(=O)c2ccc(C)cc2)nnc1-c1ccoc1C,27*,15µM*,-19%,0,-11%,22%
CC(=O)c1c(C)[nH]c(C(=O)CN2CCN(S(=O)(=O)c3ccc(C(C)C)cc3)CC2)c1C,nt,12µM*,?,nt,12µM*,-9%
COCCNCc1cc(C)n(-c2cc(S(=O)(=O)N3CCOCC3)ccc2N2CCCC2)c1C,nt,nt,-13%,nt,nt,-8%[11.6 µM]
Oc1ccccc1/C=N/Nc1cc(N2CCCC2)nc(N2CCCC2)n1,12*,173%,?,30,2.1µM*,-9%
CSc1ccc(C(O)c2ncc(-c3ccccc3F)[nH]2)cc1 (stereo not drawn),nt,nt,nt,nt,nt,-25%
O=C(Nc1ccc2oc(=O)ccc2c1)c1ccco1,22*,-3%,-13%,31*,58%,2%
O=[N+]([O-])c1nn(-c2ccc3c(c2)OCCO3)n(O)c1=Nc1ccccc1,142*,-8%,?,168*,?,?
Cc1cc(C(=O)Nc2cccc(O)c2)c(C)o1,18,18%,-5%,15,29%,8%
Cn1c(SCC(=O)c2ccc(O)c(O)c2)nnc1-c1cccs1,26*,?,-14%,11,?,16%
CCCn1c(N)c(C(=O)CN(C)CC(=O)Nc2ccccc2C(F)(F)F)c(=O)[nH]c1=O,nt,?,6%,nt,?,44%
COc1cc2c(cc1OC)C(c1ccccc1)CN(C)CC2 (stereo not drawn),nt,15µM*,nt,nt,?,nt
O=C(NNC(=O)c1ccccc1Cl)c1ccc2c(c1)OCCO2,nt,nt,10%,nt,nt,36%
O=c1cc(O)c2sc(Nc3ccc(F)c(Cl)c3)nc2[nH]1,3,3.7µM*,?,2,?,4%
OC(CNCc1cccs1)c1ccccc1 (stereo not drawn),1,?,7%,-4,13µM*,11%
CCOC(=O)N1CCC(N2C(=O)c3ccccc3C2Nc2ccc(S(=O)(=O)N(CC)CC)cc2)CC1 (stereo not drawn),-1,?,-10%,-16,?,-4%
Cc1ccc2oc(=O)cc(CN3CCN(Cc4ccccc4)CC3)c2c1,1,?,-21%,-1,?,-5%
CCOc1cc(C=O)ccc1OCCn1c([N+](=O)[O-])cnc1C,-1,5%,12%,-4,-13%,12%
SMILES,Cycloheximide cs,Pf growth 96h,HCV inhibitor,Shiga inhibitor,Pf growth 48h,AMA1-RON2 inh
COc1ccc(C(=O)N/N=C/c2ccc(OC)c(COc3c(F)c(F)cc(F)c3F)c2)cc1,0,0%,2.2µM*,-9,4%,-16%
CCOC(=O)c1c(CSC(=N)N)n(-c2ccc(C)cc2)c2cc(Br)c(OC(C)=O)cc12,1,3.3µM*,?,-24,7.4µM*,-5%
Cc1ccc(C23CC4CC(CC(C(=O)NC(C)C(N)=O)(C4)C2)C3)cc1 (stereo not drawn),-1,1%,11%,-4,24%,6%
Cc1n[nH]c(=O)nc1N/N=C/c1ccc(O)c([N+](=O)[O-])c1,14,53%,0%,-3,?,138%
CCCn1c(SCC(=O)N2CCc3ccccc3C2)nc(O)cc1=O,nt,nt,0%,nt,nt,0%
Cc1ccc(S(=O)(=O)N2CCN(C(=O)C(C)Cn3cncn3)CC2)cc1 (stereo not drawn),-2,3%,8%,20,6%,8%
COC(=O)C[C@H]1C[C@H]2c3cc(NC(=O)C4CCOCC4)ccc3O[C@H]2[C@@H](CO)O1,nt,nt,nt,nt,nt,1%
CN1CCC(n2[nH]c(-c3ccccc3)c(Cc3ccccc3)c2=O)CC1,nt,nt,4%,nt,nt,-7%
Nc1nc(-c2c[nH]c3ccccc23)cs1,17,nt,-19%,44,?,?
CCOC(=O)C1CCCN(C(=O)c2cccc(Cl)c2)CC1 (stereo not drawn),nt,nt,nt,nt,nt,0%
NNC(=O)CSCc1nc(-c2ccc(Cl)cc2)cs1,10,?,-18%,30,-6%,55%
Cc1ccc(/C=N/N2C(=S)SC(C)(C)C2N(O)C(=O)Nc2ccc([N+](=O)[O-])cc2)cc1 (stereo not drawn),-1,?,11µM*,3,?,0%
COc1cc(C(=O)N2CCN(c3cccc(C)c3C)CC2)cc(OC)c1OC,-3,10µM*,?,-9,?,-8%
CCCN1CCN(CC(=O)Nc2nncs2)CC1,-2,0%,3%,-4,5%,17%
CNC(=O)c1c(NC(=O)c2ccco2)sc2c1CCCC2,29*,15%,14µM*,32,20%,4%
CC(C)NS(=O)(=O)c1ccc(CCC(=O)Nc2ccc3c(c2)OCCO3)cc1,12,?,17%,13,4.7µM*,?
O=C(O)c1cc2c([nH]c1=O)CCCC2,-3,35%,-1%,-3,15%,1%
CC(C)(C)c1ccc(NC(=O)COC(=O)C2=COCCO2)cc1,21*,101%,7%,91,nt,4%
CCOC(=O)C[C@@H]1OC[C@H](CO)N1S(=O)(=O)c1ccc(C)cc1,nt,nt,nt,nt,nt,16%
CC1CCCCN1CCCNc1ccc(C(CC(N)=O)NC(=O)Cc2ccc(Cl)cc2)cc1[N+](=O)[O-] (stereo not drawn),1,33%,-1%,-7,38%,1%
CCOC(=O)c1c(C)n(CC(O)c2ccccc2)c2ccc(O)cc12 (stereo not drawn),-2,12µM*,?,-9,12µM*,-4%
NN(CCO)C(=S)Nc1ccc(Cl)cc1,6,4%,8%,18,5%,81%
Cc1cc(C)c2cc(C(=O)Nc3ccc4c(c3)OCO4)[nH]c2c1,-4,9%,?,-14,10%,-5%
